Source: PubChem BioAssay (several laboratories)
PostGolgi yeast: growth inhibition of a yeast mutant, post-Golgi transport screen; inhibition, % at 10 µM; post-Golgi transport phenotypic cell assay; actives 0.9% (n = 98,000);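 also: yeast cells grown in 1536-well plates; yeast grown about 18 h at 30C before absorbance read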
PostGolgi ctrl: growth of the yeast control strain, post-Golgi counter-screen; efflux-deficient yeast background strain, growth absorbance A615, 16 h; inhibition, % at 10 µM; actives 5% (n = 98,000); AID 738
CYP2C9 inhib: human CYP2C9 inhibition. inhibition, % at 5 µM. CYP2C9 Supersomes, luciferin-H conversion, luminescence. AID 777. actives 20% (n = 96,000). P11712;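 active = blocking of liver enzyme CYP2C9 beyond about 50% at 5 µM, limit read from the data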
CYP2C19 inh: blocks human cytochrome P450 2C19. P33261. CYP2C19 Supersomes, luciferin-H EGE luminescence, 30 min. inhibition, % at 5 µM. actives 21% (n = 96,000). AID 778;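 active = CYP2C19 inhibition above a set limit at 5 µM in the primary screen, cut at about 50% in these data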;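 also: plate controls were negative control wells for no effect and 2.5 mM tranylcypromine positive control for full effect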
Target sequence (P33261 whole entry, looked up): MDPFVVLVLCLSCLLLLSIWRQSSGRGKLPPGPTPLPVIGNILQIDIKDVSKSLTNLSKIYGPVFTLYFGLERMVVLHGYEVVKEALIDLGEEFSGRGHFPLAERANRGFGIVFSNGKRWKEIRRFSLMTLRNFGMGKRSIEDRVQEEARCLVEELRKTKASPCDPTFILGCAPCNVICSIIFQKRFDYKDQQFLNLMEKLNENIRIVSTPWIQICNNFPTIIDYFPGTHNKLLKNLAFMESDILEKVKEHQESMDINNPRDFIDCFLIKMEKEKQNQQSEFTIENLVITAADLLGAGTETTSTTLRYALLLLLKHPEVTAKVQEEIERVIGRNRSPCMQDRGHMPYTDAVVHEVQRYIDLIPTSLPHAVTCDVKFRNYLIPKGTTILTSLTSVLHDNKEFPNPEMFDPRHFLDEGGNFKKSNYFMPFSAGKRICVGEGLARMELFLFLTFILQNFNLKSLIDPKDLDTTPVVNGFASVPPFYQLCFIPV
CYP2C19 activ: increases human CYP2C19 enzyme activity | P33261 | recombinant CYP2C19, luciferin-H EGE luminescence; stronger effect = higher value; 0 = fully inhibited enzyme, 1 = untreated enzyme | activation factor at 5 µM | 96,000 tested, under 10 active;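 active = activation factor of at least 2 at 5 µM in the primary screen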;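 also: 0 = wells with 2.5 mM tranylcypromine and 1 = vehicle-only wells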
CYP2C9 act: increases human cytochrome P450 2C9 activity | P11712 | recombinant CYP2C9, luciferin-H conversion, luminescence; stronger effect = higher value; factor 1 = untreated enzyme, 0 = blocked | activation factor at 5 µM | actives 1.4% (n = 96,000);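 active = activation factor of 2 or more for CYP2C9 at a 5 µM dose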;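 also: 0 = sulfaphenazole-blocked wells and 1 = vehicle-only wells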
* = called active by the depositor; / = no result shown. Hits are enriched below; roughly 32% of the tested compounds scored in any of these assays. Rule as the data show it, unless noted: active = inhibition above about 30%; inactive = the rest.

SMILES | PostGolgi yeast | PostGolgi ctrl | CYP2C9 inhib | CYP2C19 inh | CYP2C19 activ | CYP2C9 act
CSc1ccc(Cl)c(C(=O)OCC(=O)NCC(C)C)c1 | 4 | 4 | 23 | 66* | 0.3 | 0.8
COC(=O)c1sccc1NC(=O)c1cccc(OC)c1 | -2 | 9 | -2 | 20 | 0.8 | 1
Cc1ccc(S(=O)(=O)Cc2ccc(C(=O)NCCCN3CCCC3=O)o2)cc1 | 5 | 1 | 23 | 2 | 1 | 0.8
C/C(CC(=O)Nc1ccc(OCc2ccccc2)cc1)=N\NC(=O)C(=O)Nc1ccccc1C | -12 | 7 | 20 | -11 | 1.1 | 0.8
Cc1cc(C)c(C(=O)CSc2n[nH]c(=O)n2C2CC2)cc1C | 9 | 21 | 77* | 52* | 0.5 | 0.2
O=C(CSc1nc2c(cnn2-c2ccc(F)cc2)c(=O)[nH]1)N1CCCCC1 | -8 | 16 | 21 | -6 | 1.1 | 0.8
C=CCNc1nc(-c2ccccc2)c(C(=O)OCC)cc1C#N | 1 | 20 | 25 | 26 | 0.7 | 0.8
O=C(CSc1ccc(Cl)cc1)N1CCN(c2c(Cl)cccc2[N+](=O)[O-])CC1 | 41* | 29 | 71* | 35 | 0.7 | 0.3
Cc1[nH]c(=O)[nH]c(=O)c1S(=O)(=O)N1c2ccc(F)cc2CCC1C (centres undefined) | -3 | 4 | 16 | 44 | 0.6 | 0.8
CC(=O)Nc1ccc(C(=O)OCC(=O)c2ccc(C)c([N+](=O)[O-])c2)cc1 | -11 | 26 | 51* | 30 | 0.7 | 0.5
O=S(=O)(NCCc1ccc2c(c1)OCCO2)c1cccs1 | -8 | 2 | 36 | 43 | 0.6 | 0.6
COC(=O)C1=C(O)/C(=C\c2ccc(CNC(=O)C(=O)Nc3ccc(C)c(C)c3)o2)N=C1C | 4 | 5 | 80* | 50* | 0.5 | 0.2
O=C(COc1ccc(Br)cc1)N1CCCCCC1 | / | / | 31 | 94* | 0.1 | 0.7
O=C(c1ccc(Br)cc1)C1CCc2occc2C1=O (centres undefined) | 2 | 1 | 66* | 97* | 0 | 0.3
CCOC(=O)N1CCN(C(=O)CCCn2c(=S)[nH]c3ccc(Br)cc3c2=O)CC1 | 5 | 1 | 69* | 73* | 0.3 | 0.3
CC(C)Cc1cc(C(=O)Nc2c(F)cc(F)cc2Br)no1 | 4 | 6 | 2 | 68* | 0.3 | 1
O/N=C\c1cccn1-c1ccc(Br)cc1 | -26 | 9 | 26 | 68* | 0.3 | 0.7
CCCc1cc(-c2[nH]ncc2-c2ccc(C(=O)OCC)o2)c(O)cc1O | 7 | 11 | 98* | 70* | 0.3 | 0
N#Cc1ccccc1NC(=O)COC(=O)CSc1nc2ccccc2o1 | 13 | -1 | 28 | 13 | 0.9 | 0.7
CCS(=O)(=O)Nc1c(C)n(C)n(-c2ccccc2)c1=O | -2 | 0 | 9 | 12 | 0.9 | 0.9
CN(C)S(=O)(=O)c1cccc(C(=O)N(Cc2ccc(F)cc2)Cc2ccco2)c1 | -6 | 7 | 51* | 6 | 0.9 | 0.5
CSc1nc2ccc(NC(=O)CSc3nnc(N)s3)cc2s1 | -3 | 6 | 71* | 2 | 1 | 0.3
CCOC(=O)c1ccc(CSc2ncn[nH]2)o1 | 0 | -1 | 4 | 21 | 0.8 | 1
COCCn1c(SCC(=O)Nc2ccc(S(=O)(=O)N(C)C)cc2)nc2ccccc21 | -5 | 11 | -13 | -28 | 1.3 | 1.1
CCN(CC)C(=O)c1sc(NC(=O)C(Sc2ccccc2)c2ccccc2)c(C(=O)OC(C)C)c1C (centres undefined) | -6 | 8 | 84* | 21 | 0.8 | 0.2
SMILES | PostGolgi yeast | PostGolgi ctrl | CYP2C9 inhib | CYP2C19 inh | CYP2C19 activ | CYP2C9 act
O=C(CN(C(=O)c1ccc2c(c1)OCCO2)c1ccccc1)NCC1CCCO1 (centres undefined) | -1 | 17 | 66* | 42 | 0.6 | 0.3
CCOC(=O)C1=C(C)N=c2s/c(=C\c3ccncc3)c(=O)n2C1c1ccc2c(c1)OCO2 (centres undefined) | -1 | 30 | 85* | 85* | 0.2 | 0.2
COc1ccccc1-c1nc(C#N)c(N2CCN(C(c3ccccc3)c3ccccc3)CC2)o1 | -5 | 5 | 22 | 14 | 0.9 | 0.8
COc1ccc(C(c2nnnn2Cc2cccs2)N2CCN(c3ccccc3F)CC2)cc1OC (centres undefined) | -4 | 4 | 23 | 28 | 0.7 | 0.8
c1ccc(CCCNc2ncnc3nc[nH]c23)cc1 | -1 | 17 | 2 | 11 | 0.9 | 1
CCCC(=O)Nc1ccc(C(=O)NNC(=O)c2ccccc2Br)cc1 | -15 | 5 | 22 | 8 | 0.9 | 0.8
CCOCCCn1c(=S)[nH]c2cc3c(cc2c1=O)OCO3 | 11 | 7 | 48 | 68* | 0.3 | 0.5
Cc1ccc2c(c1)nnn2C1CCN(C(=O)c2cccs2)CC1 | 4 | 11 | 72* | 67* | 0.3 | 0.3
O=S(=O)(c1ccccc1)N1CCN(C2CCCCCCC2)CC1 | -2 | 1 | 7 | 44 | 0.6 | 0.9
CN(c1ccccc1C(=O)O)S(=O)(=O)c1ccc2c3c(cccc13)C(=O)N2 | -1 | 6 | / | / | / | /
CCOCCSC1=C(C#N)C(c2cccs2)C(C(C)=O)=C(C)N1 (centres undefined) | 10 | 12 | 83* | 90* | 0.1 | 0.2
COc1cccc(C2CC(c3ccc(C)cc3)Nc3nc(N)nn32)c1 (centres undefined) | 5 | 7 | -3 | 9 | 0.9 | 1
COc1ccc(OC)c(NC(=O)CSc2nc3ccccc3c(=O)n2CCNC(C)=O)c1 | 4 | -7 | / | / | / | /
CCOC(=O)N1CCN(c2nc(-c3ccco3)cc(C(F)(F)F)n2)CC1 | 0 | 27 | 75* | 42 | 0.6 | 0.2
COc1ccc(CCNc2oc(COc3ccc(F)cc3)nc2C#N)cc1 | -3 | 8 | 70* | 53* | 0.5 | 0.3
CC1CC(c2ccccc2)n2nc(N3C(=O)c4ccccc4C3=O)nc2N1 (centres undefined) | 0 | 1 | 4 | 5 | 0.9 | 1
CCNS(=O)(=O)c1ccc(CCC(=O)Nc2cc(Cl)ccc2Oc2ccccc2)cc1 | -2 | 9 | 82* | 64* | 0.4 | 0.2
CCOC(=O)Nc1ccc(S(=O)(=O)Nc2nc(C)cc(C)n2)cc1 | -5 | 2 | -23 | -3 | 1 | 1.2
CNC(=O)c1ccc(N(Cc2ccccc2C)S(C)(=O)=O)cc1 | 2 | 3 | 43 | 57* | 0.4 | 0.6
COC(=O)c1cc(NC2c3ccccc3C(=O)N2c2cccnc2)cc(C(=O)OC)c1 (centres undefined) | 0 | / | / | / | / | /
COc1ccc(C(CNC(=O)C2CC(=O)N(Cc3ccc(C)cc3)C2)N(C)C)cc1 (centres undefined) | 1 | -2 | 21 | 29 | 0.7 | 0.8
